Bioassay records deposited in PubChem BioAssay by National Center for Advancing Translational Sciences (NCATS).
The list is not random: actives were taken first. Their share in the collection is about 19%.
IL1B secr inh = blocks inflammasome-driven IL-1 beta release; activity change, % at 57.5 µM; 360,000 tested, 4.7% active; THP-1 LPS/ATP IL-1B secretion, AlphaLISA, 16 h; stronger effect = lower value; in the data active means activity change below about -50%; inconclusive means mostly about -30% to -49%
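Secreted IL-1B measured by AlphaLISA bead assay after 16 h compound exposure of THP-1 cells; compounds (final up to 57.5 uM) added 1 h before LPS (250 ng/mL) and ATP (1.25 mM) stimulation; lower signal means less secretion.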
HT1080NT lethal = kills 2HG-producing HT-1080-NT fibrosarcoma cells; HT-1080-NT fibrosarcoma viability, CellTiter-Glo ATP luminescence, 48 h; Potency, µM (doses to about 46.1 µM), without a hit: at the highest dose activity, negative = less viability, hits mostly cytotoxic; 360,000 tested, 1.6% active; AID 686970;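 further: NT is the 2HG producing partner of a matched IDH1 knockdown line; potency means the concentration at half of the fitted maximal effect; 0% = DMSO-treated cells and -100% = media-only wells without cells; nearly all actives have a fitted effect of over 55% in size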
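Viability of the 2HG-overproducing fibrosarcoma line after 48 hours of compound exposure at 37 degrees C was determined by luminescence with CellTiter-Glo, and concentration-effect curves were then fitted and categorized.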
TDP1 cell noCPT = qHTS for Inhibitors of human tyrosyl-DNA phosphodiesterase 1 (TDP1): qHTS in cells in absence of CPT; Potency, µM (doses to about 46.2 µM), without a hit: top-dose activity change, negative = growth inhibition, usual class: inhibitors; 420,000 tested, 15% active; DT40 Tdp1-/- hTDP1 cells, no CPT, ATP luminescence, 48 h; further: potency means the concentration at half of the fitted maximal effect; nearly all actives have a fitted effect of over 55% in size
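Chicken DT40 Tdp1-/- cells complemented with human TDP1, screened without camptothecin (DMSO vehicle only), 400 cells/well. Compounds pin-transferred, cells incubated at 37 °C for at least 48 hr. Growth read as ATP-dependent luminescence (CellTiter-Glo, 30 min at RT).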
DT40 TDP1 CPT = growth inhibition of DT40 Tdp1-/-;hTDP1 cells with camptothecin (screen for TDP1 inhibitors). Potency, µM (doses to about 46.2 µM), for inactives: at the highest dose activity change, negative = growth inhibition, actives largely listed as inhibitors. chicken DT40 Tdp1-/-;hTDP1 cells + 20 nM CPT, ATP luminescence, 48 h. 420,000 tested, 12% active; further: potency means the concentration at half of the fitted maximal effect; nearly all actives have a fitted effect of over 55% in size
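Chicken DT40 Tdp1-/- cells stably complemented with human TDP1 were seeded at 400 cells/well in medium containing 20 nM camptothecin, exposed to pin-transferred compounds, and grown at 37 °C for at least 48 hr. Viability was read as ATP luminescence.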
HT1080 IDH1KD tx = kills HT-1080 cells with IDH1 knockdown | HT-1080 IDH1 knockdown viability, ATP luminescence, 48 h | Potency, µM (series often up to 46.1 µM), without a hit: top-dose activity, negative = toxicity, hits mostly cytotoxic | 360,000 tested, 2% active | AID 686971;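 further: potency means the concentration at half of the fitted maximal effect; 0% = DMSO wells and -100% = cell-free medium wells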
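% activity derives from luminescence (CellTiter-Glo), normalised to DMSO and no-cell wells. HT-1080-IDH1KD cells, 750/well, had 48 h compound exposure at 37 °C.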
Active calls of the source: *; u = inconclusive; x = no result shown; ! = not active in a repeat. Unless noted, the call rests on the fitted dose curve; in most records, active means well fitted curve in the direction sought with a large enough effect; inconclusive means small, poorly fitted or top-dose-only effect, or another doubt; inactive means no such curve, though single readings can be large; an effect the other way counts as inactive or inconclusive. Unless noted, on the % scale 0 is the no-effect control and ±100 the full control effect.

SMILES	IL1B secr inh	HT1080NT lethal	TDP1 cell noCPT	DT40 TDP1 CPT	HT1080 IDH1KD tx
COc1ccc(-n2nnnc2C(c2cccs2)N2CCC3(CC2)C(=O)NCN3c2ccccc2)cc1 (stereo not drawn)	-56.6*	u	16.4µM*	u	u
CCc1ccc(-c2cc(C(F)(F)F)n3nc(C(=O)Nc4c(C)nn(Cc5ccc(F)cc5)c4C)cc3n2)s1	u	6.2%	23.1µM*	u	u
O=C(Cn1c(=O)oc2cc(S(=O)(=O)N3CCCC3)ccc21)Nc1cccc(C(F)(F)F)c1	3.9	-16.5%	14.6µM*	13µM*	-13.8%
CC(C)(CN)CC(=O)O	1.8	-1.4%	-4.7%	-13.4%	-1.3%
Cc1cc(OC(C)C(=O)NCc2cccnc2)c2c3c(c(=O)oc2c1)CCC3 (stereo not drawn)	-2.1	4.1%	8.6%	-9.3%	-0.9%
CC(CC(C#N)(c1ccccc1)c1ccccc1)N1CCOCC1 (stereo not drawn)	u	10.9%	u	23.1µM*	4.1%
Cn1c(O)c(C2=NNC(c3ccc(Cl)cc3)C2)c(=O)n(C)c1=O (stereo not drawn)	18.8	-26.7%	u	25.9µM*	u
COC(=O)C1=C(c2cc3ccccc3s2)C[C@@H]2CC[C@H]1N2C(=O)N1CCCCC1	16.3	u	6.51µM*	2.91µM*	8.2µM*
CCCNC(=O)C1(C)CCN(Cc2ccc3ccccc3c2Br)C1 (stereo not drawn)	-13.8	-22.1%	u	u	u
Cc1ccc(NC(=O)Cn2c(=O)oc3cc(S(=O)(=O)N4CCCCCC4)ccc32)cc1Cl	x	x	20.6µM*	11.6µM*	x
C1CN(P2(N3CC3)=NP(N3CC3)(N3CC3)=NP(N3CC3)(N3CC3)=N2)CCO1 (stereo not drawn)	-3.9	11.5%	1.3µM*	0.581µM*	5.4%
CCOc1ccc(C2c3c(-c4ccccc4O)n[nH]c3C(=O)N2Cc2ccncc2)cc1 (stereo not drawn)	x	x	5.17µM*	7.31µM*	x
CCc1ccc(N2C(=O)NC(=O)C(CCc3ccncc3)(CCc3ccncc3)C2=O)cc1	8.1	4.3%	5.9%	-7.0%	10.0%
CC1CC2CC(=O)CCC2(C)C2CCC3(C)C(O)CCC3C12 (stereo not drawn)	16.1	7.6%	u	u	12.9%
CCCCOC1OCN(C2CCCCC2)CC1(C)C (stereo not drawn)	2.2	-7.4%	u	-18.6%	1.7%
CN(C)C(=O)O/N=C(\N)COc1ccc(C(C)(C)C)cc1	-23.0	11.6µM*	u	20.6µM*	20.6µM*
Cc1cc(C)cc(NC(=O)Cn2c(=O)oc3cc(S(=O)(=O)N4CC(C)CC(C)C4)ccc32)c1 (stereo not drawn)	-27.2	u	u	u	u
Cc1ccc(NC(=O)c2cc(S(=O)(=O)N3CCOCC3)c(Cl)cc2Cl)cc1	x	x	18.4µM*	u	x
COc1cc([C@@H]2c3cc4c(cc3C[C@H]3COC(=O)[C@@H]32)OCO4)cc(OC)c1O	x	x	0.0316µM*	0.0708µM*	x
CN1CC[C@@]2(C)c3cc(O)ccc3N(C)[C@@H]12	-25.6	23.1µM*	7.31µM*	5.8µM*	u
CCCOP(=O)(OCCC)C(NC(=O)c1ccccc1)=C(Cl)Cl	4.6	4.3%	7.4%	9.2%	0.3%
Cn1c(O)c(C2=NN(C(=O)CCl)C(c3ccccc3)C2)c(=O)n(C)c1=O (stereo not drawn)	2.5	-7.8%	-27.2%	u	-12.6%
[Hg+][c]1ccccc1	x	x	0.1µM*	0.0891µM*	x
CCc1c(C)nc(N)nc1N1N=C1SCC(=O)OC	6.2	19.7%	-9.1%	3.7%	-0.3%
C=CCn1c(O)c(C(C)=NCCCn2ccnc2)c(=O)[nH]c1=O	45.6	1.3%	1.6%	2.2%	21.3%
SMILES	IL1B secr inh	HT1080NT lethal	TDP1 cell noCPT	DT40 TDP1 CPT	HT1080 IDH1KD tx
CC1(C)N(O)C(c2ccc(C(=O)O)cc2)=[N+]([O-])C1(C)C	x	x	-13.4%	8.7%	x
Nc1ccc(S(=O)(=O)NCc2ccccc2)cc1	x	x	u	-16.7%	x
COc1cc(C2c3cc(O)c(OC)cc3CC3C(=O)OCC32)ccc1O (stereo not drawn)	-0.5	-2.5%	2.5%	17.9%	2.2%
O=C(Nc1ccccc1)N1CC[C@@]2(CCCN(C(=O)Oc3ccccc3)C2)C1	x	x	-11.2%	5.3%	x
Cc1ccc(C)c(N2CCN(C(=O)CCNS(=O)(=O)c3ccc4c(c3)oc(=O)n4C)CC2)c1	2.6	-16.0%	u	u	-1.6%
C[C@]12CC[C@H]3[C@@H](CCC4=CC(=O)CC[C@@H]43)[C@@H]1CC[C@@H]2OC(=O)CCc1ccccc1	x	x	-16.6%	12.9%	x
CCCN(CCC)C(=O)Cc1c(-c2ccc(Cl)cc2)nc2ccc(Cl)cn12	x	x	u	-7.7%	x
Cc1nc2c(=O)n(C)c(=O)nc-2n(C)n1	-100.2*	2.59µM*	0.517µM*	0.411µM*	1.3µM*
CC[C@@]1(O)C(=O)OCc2c1cc1n(c2=O)Cc2cc3c(N)cccc3nc2-1	-112.2*	2.06µM*	0.13µM*	0.164µM*	1.3µM*
C=CCn1c(O)c(C(C)=Nc2ccc(C(=O)O)cc2)c(=O)[nH]c1=O	20.6	-14.2%	2.1%	9.9%	11.4%
O=C(c1cc2ccccn2n1)N1CCC2(CC1)OCCO2	28.0	-2.2%	-10.8%	-7.1%	13.6%
COc1cccc(NC(=O)N2CCc3nc(Nc4ccc(C(C)C)cc4)ncc3C2)c1	-14.3	u	u	25.9µM*	-10.1%
CCN1C[C@]2(COC(=O)c3ccccc3N3C(=O)CC(C)C3=O)CC[C@H](OC)[C@@]34C5C[C@@H]6[C@@H](OC)C[C@@](O)(C5[C@H]6OC)[C@](O)([C@@H](OC)C23)[C@@H]14 (stereo partly drawn)	x	x	13.6%	4.2%	x
C[C@]12CC[C@@H]3c4ccc(O)c(O)c4CC[C@H]3[C@@H]1CC[C@@H]2O	u	u	13µM*	25.9µM*	u
CSc1ccc(C(=O)C2CCCN(Cc3cc4ccccc4[nH]3)C2)cc1 (stereo not drawn)	-100.0*	23.1µM*	u	u	u
Cc1cc(=O)oc2cc(OCC(=O)N3CCN(Cc4ccc5c(c4)OCO5)CC3)ccc12	-4.7	0.1%	-19.0%	-22.5%	3.6%
O=C(CN1CCN(C(=O)CNC(=O)c2ccc(-c3ccccc3)cc2)CC1)Nc1ccccc1Cl	u	u	13µM*	13µM*	u
CC(C)CC(N)c1csc(NC(=O)Nc2ccccc2-c2ccccc2)n1 (stereo not drawn)	u	u	18.4µM*	23.1µM*	-20.9%
CCOC(=O)c1ccc(NC(=O)c2sc3nc4c(cc3c2N)N2CCC4CC2)cc1	x	x	u	-25.3%	x
Clc1ccc(CSC(Cn2ccnc2)c2ccc(Cl)cc2Cl)cc1 (stereo not drawn)	-9.8	u	18.4µM*	u	u
CC(=O)c1cn(Cc2ccc(F)cc2)c2ccccc12	29.5	-5.0%	18.4µM*	20.6µM*	-16.3%
